Bioassay records: PubChem BioAssay, National Center for Advancing Translational Sciences (NCATS)
HT1080 IDH1KD tx – toxicity to HT-1080 IDH1 knockdown cells (counter line); HT-1080 IDH1 knockdown viability, ATP luminescence, 48 h; Potency, µM (series often up to 46.1 µM), without a hit: top-dose activity, negative = toxicity, usual class: cytotoxic; 360,000 tested, 2% active;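 further: potency means the concentration at half of the fitted maximal effect; 0% = DMSO wells and -100% = cell-free medium wells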
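In this qHTS, HT-1080 cells depleted of IDH1 are exposed for 48 h at 37 °C to compound titrations. Toxicity is scored from CellTiter-Glo luminescence, with DMSO as full viability and medium alone as none.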
TDP1 cell noCPT – qHTS for Inhibitors of human tyrosyl-DNA phosphodiesterase 1 (TDP1): qHTS in cells in absence of CPT. 420,000 tested, 15% active. DT40 Tdp1-/- hTDP1 cells, no CPT, ATP luminescence, 48 h. Potency, µM (doses to about 46.2 µM), for inactives: at the highest dose activity change, negative = growth inhibition, actives largely listed as inhibitors; further: potency means the concentration at half of the fitted maximal effect; nearly all actives have a fitted effect of over 55% in size
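Growth of hTDP1-complemented DT40 Tdp1-knockout cells is measured by ATP luminescence after at least 48 hr compound exposure at 37 °C, with DMSO substituting for the 20 nM CPT used in the parallel screen.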
TDP1 cell CPT – growth inhibition of DT40 Tdp1-/-;hTDP1 cells with camptothecin (screen for TDP1 inhibitors); chicken DT40 Tdp1-/-;hTDP1 cells + 20 nM CPT, ATP luminescence, 48 h; 420,000 tested, 12% active; Potency, µM (top dose mostly 46.2 µM), for the others: top-dose activity change, negative = growth inhibition, usual class: inhibitors; further: potency means the concentration at half of the fitted maximal effect; nearly all actives have a fitted effect of over 55% in size
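Chicken DT40 Tdp1-/- cells complemented with human TDP1, 400 cells/well, exposed to compounds plus 20 nM camptothecin for at least 48 h at 37 C; viability read as ATP content by CellTiter-Glo luminescence.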
IL-1B inflam inh – blocks inflammasome-driven IL-1 beta release; THP-1 LPS/ATP IL-1B secretion, AlphaLISA, 16 h; active compounds read low; activity change, % at 57.5 µM; 360,000 tested, 4.7% active; AID 743279; in the data active means activity change below about -50%; inconclusive means mostly about -30% to -49%
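Secreted IL-1B measured by AlphaLISA bead assay after 16 h compound exposure of THP-1 cells; compounds (final up to 57.5 uM) added 1 h before LPS (250 ng/mL) and ATP (1.25 mM) stimulation; lower signal means less secretion.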
HT1080-NT tox – kills 2HG-producing HT-1080-NT fibrosarcoma cells; HT-1080-NT fibrosarcoma viability, CellTiter-Glo ATP luminescence, 48 h; 360,000 tested, 1.6% active; AID 686970; Potency, µM (highest dose often 46.1 µM), inactives show at the highest dose activity, negative = less viability, hits mostly cytotoxic;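 further: NT is the 2HG producing partner of a matched IDH1 knockdown line; potency means the concentration at half of the fitted maximal effect; 0% = DMSO-treated cells and -100% = media-only wells without cells; nearly all actives have a fitted effect of over 55% in size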
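Toxicity toward the 2HG-producing NT line was scored as %Activity, normalised to DMSO and no-cell wells, from CellTiter-Glo luminescence after 48 hours' treatment.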
Active calls of the source: *; u = inconclusive; x = not tested or not shown; [ ] = remark or other dose. In the library only some 19% were active in any assay of this set; here they are far more common. Unless noted, the call rests on the fitted dose curve; in most records, active means well fitted curve in the direction sought with a large enough effect; inconclusive means small, poorly fitted or top-dose-only effect, or another doubt; inactive means no such curve, though single readings can be large; an effect the other way counts as inactive or inconclusive. Unless noted, on the % scale 0 is the no-effect control and ±100 the full control effect.

SMILES	HT1080 IDH1KD tx	TDP1 cell noCPT	TDP1 cell CPT	IL-1B inflam inh	HT1080-NT tox
COC(=O)C(Cc1ccc(O)cc1)NC(=O)C(CC(=O)OC(C)(C)C)NC(=O)OC(C)(C)C (stereo not drawn)	11%	12%	23%	9	1%
O=C(Cn1ncc2c([nH]c3ccccc32)c1=O)Nc1ccc(CN2CCCCC2)cc1	-4%	18µM*	u	101	-19%
CN1C(=O)[C@@H]2[C@@H]3C[C@@H]([C@H]4ON=C(c5ccc(Cl)cc5)[C@@H]34)[C@@H]2C1=O	-2%	u	-12%	-5	0%
CCCCN(Cc1nc2ccccc2c(=O)[nH]1)C(=O)COc1ccc(F)cc1Cl	-7%	15µM*	18µM*	17	-17%
COc1ccc(C(=O)NCC(=O)N/N=C/c2ccc(C)o2)cc1OC	9%	12%	20%	2	14%
CCOc1ccc(NC(=O)c2cc3cc4cc(OC)ccc4nc3s2)cc1	x	4.6µM*	-83%	x	x
CCc1ccc(NS(=O)(=O)c2ccc3oc(=O)ccc3c2)cc1	-16%	u	u	4	-15%
Cc1cc(NC(=O)CCN2CCN(C/C=C/c3ccccc3)CC2)ccc1Br	23µM*	u	u	-82*	21µM*
CC1CCN(S(=O)(=O)c2ccc(NC(=O)Cc3cccs3)cc2)CC1	-26%	u	-19%	-12	0%[9.24 µM]
CCOC(=O)CSc1nc2sc(C)c(C)c2c(=O)n1C	8%	-24%	u	13	5%
Cc1ccc(C)c(NC(=S)NCCc2c[nH]c3ccccc23)c1	-21%	13µM*	u	-58*	-29%
C=CCn1c(=O)c2ccccc2n2c(SCc3nnc(-c4ccccc4Br)o3)nnc12	-2%[9.24 µM]	-21%	u	-6	-5%
COc1ccc(/C=N/N2CCN(C3c4ccccc4-c4ccccc43)CC2)cc1O	-14%	18µM*	u	-26	-18%
O=C(CCc1nc(-c2ccccc2)no1)NCC1CCCO1 (stereo not drawn)	12%	-27%	-16%	5	0%
Cc1cc(C)cc(NC(=O)C2CCCN2S(=O)(=O)c2ccc3c(c2)C(C)(C)C(=O)N3C)c1 (stereo not drawn)	1%	u	16µM*	12	7%
COC(=O)c1ccc(CSc2nnc(CS(=O)Cc3ccc(Br)cc3)n2-c2ccccc2)cc1 (stereo not drawn)	-23%	13µM*	7.3µM*	-11	-22%
COc1ccc(OCCOC(=O)c2cc(S(=O)(=O)N3CCOCC3)c(Cl)cc2Cl)cc1	u	u	u	-94*	-1%
CCN(Cc1cc2ccccc2[nH]c1=O)C(=O)C(C)C	9%	-6%	-4%	-9	12%
O=C(Nc1ccc(F)cc1)Nc1nnc(SCC(=O)N2CCCCC2)s1	x	3.3µM*	u	x	x
Cc1ccn2c(=O)cc(CSc3nnc(NC(=O)c4ccccc4Cl)s3)nc2c1	x	u	-1%	x	x
COC(=O)c1cnc(Oc2ccc(NC(=O)NC(=O)c3c(F)cccc3Cl)cc2)cc1C(F)(F)F	u	4.1µM*	3.3µM*	65	u
CC1(C(=O)N2CC3(CC(c4cccc([N+](=O)[O-])c4)=NO3)C[C@H]2C(=O)NCC(N)=O)CC1 (stereo partly drawn)	6%	14%	-2%	23	6%
COc1ccc(N2CCN(c3oc(-c4ccccc4C)nc3S(=O)(=O)c3ccccc3)CC2)cc1	x	9.2µM*	12µM*	x	x
C#CCOCCOCCOCCNc1nc(N2CCN(C(=O)CCCCCCCCCCNC(=O)[C@@H](CCSC)n3cc(CCO)nn3)CC2)nc(N2CCN(C(=O)CCCCCCCCCCNC(=O)[C@@H]([C@H](C)O)n3cc(C)nn3)CC2)n1	-13%	9.2µM*	6.5µM*	u	-6%
CC1CN(S(=O)(=O)c2ccc(C(=O)NCCCn3ccnc3)cc2)CC(C)O1 (stereo not drawn)	1.8µM*	u	-26%	-12	2.1µM*
SMILES	HT1080 IDH1KD tx	TDP1 cell noCPT	TDP1 cell CPT	IL-1B inflam inh	HT1080-NT tox
O=C1Cc2ccccc2Sc2cc(OCCCN3CCCCC3)ccc21	7%	u	u	0	-3%
Cc1cccc(NC(=O)COc2cccc3c2CCNC3=O)c1	-1%	3%	u	7	-6%
O=C(CN1C(=O)NC2(CCCC2)C1=O)Nc1cc(S(=O)(=O)N2CCCCC2)ccc1Cl	14%	u	u	-5	-4%
CO[C@@H]1[C@@H](O[C@@H]2O[C@H](C)[C@@H](O[C@H]3C[C@@](C)(O)[C@@H](OC(=O)CC(C)C)[C@H](C)O3)[C@H](N(C)C)[C@H]2O)[C@@H](CC=O)C[C@@H](C)[C@@H](O)/C=C/C=C/C[C@@H](C)OC(=O)C[C@H]1O	x	6µM*	6.7µM*	x	x
COC(=O)[C@@H]1CCCN1C(=O)[C@@H](NC(=O)OC(C)(C)C)C(C)C	-1%	-10%	-24%	15	2%
CN1C(=O)c2ccc(Oc3ccccc3)cc2C1=O	16%	-7%	18%	13	8%
CCCCOc1ccc(CNC(=O)c2cccc(NC(=O)N3CCSc4ncccc43)c2)cc1	x	16µM*	u	x	x
COC(=O)c1c(C)[nH]c(C(=O)/C=C/c2ccccc2F)c1C	u	u	-21%	x	18%
NC(=S)NN=Cc1nccc2c(C(F)(F)C(F)(F)C(F)(F)F)cccc12	u	0.52µM*	0.016µM*	117	u
COc1ccc(-c2cc(NC=O)c3ncc(-c4ccc(OC)c(OC)c4)n3c2)cc1OC	u	4.1µM*	5.2µM*	-62*	u
CCCn1c(N)c(Sc2ccccc2)c(=O)n(CCC)c1=O	-5%	15µM*	u	0	6%
Cc1onc(-c2c(F)cccc2Cl)c1C(=O)OCC(=O)c1c[nH]c2ccccc12	u	18µM*	u	-52*	u
CC(=O)Nc1ccc(S(=O)(=O)Nc2nc3n(n2)C(c2ccccc2)C=C(c2ccc(Cl)cc2)N3)cc1 (stereo not drawn)	x	-16%	4%	x	x
CSCCC(c1nnnn1C(C)(C)C)N1CCN(C/C=C/c2ccccc2)CC1 (stereo not drawn)	2%	u	u	-9	7%
Cc1cccc(NC(=S)NCc2ccc(F)cc2)c1C	-8%	-8%	-4%	-10	-6%
Cc1c(CCOC(=O)c2ccccc2)sc[n+]1Cc1ccccc1	-1%	23µM*	16µM*	3	-17%
CN(C)S(=O)(=O)Oc1cccc(C(=O)Nc2ccc(Cl)c(Cl)c2)c1	u	10µM*	7.3µM*	-88*	u
COC(=O)c1c(-c2cccs2)csc1NC(=O)CN1CCOCC1	-17%	u	-30%	u	-12%
